Data: PubChem BioAssay AID1159580 (chemical genetic matrix, 2015)
The campaign covered roughly 5,500 compounds. About 2,000 (36%) were called active. Another 18% or so got no clear call; they are omitted. Rule as the data show it: active = normalized growth mostly below about 0.91 (no sharp cut-off); inconclusive = no clear call, values can overlap the other calls; inactive = mostly above about 0.92. This is one part of the list.

Test: chemical genetic growth profiling, strain panel (AID 1159580);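 also: tested at 20 µM; growth read once vehicle control cultures reached saturation at 30 °C; 1 = growth at the plate median or of vehicle wells; lower values mean less growth of the strain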
Conditions: growth OD
[1] = S. cerevisiae deletion strains, locus YBR021W, strain FUR4, hits give low values
[2] = S. cerevisiae deletion strains, locus YBR229C, strain ROT2, hits give low values
[3] = S. cerevisiae deletion strains, locus YCL029C, strain bik1, hits give low values
[4] = S. cerevisiae deletion strains, locus YDL035C, strain GPR1, hits give low values
[5] = S. cerevisiae deletion strains, locus YDL074C, strain BRE1, hits give low values
[6] = S. cerevisiae deletion strains, locus YDL101C, strain DUN1, hits give low values
[7] = S. cerevisiae deletion strains, locus YDL185W, strain tfp1, hits give low values
[8] = S. cerevisiae deletion strains, locus YDL192W, strain arf1, hits give low values
[9] = S. cerevisiae deletion strains, locus YDR101C, strain arx1, hits give low values
[10] = S. cerevisiae deletion strains, locus YDR150W, strain NUM1, hits give low values
[11] = S. cerevisiae deletion strains, locus YDR162C, strain NBP2, hits give low values
[12] = S. cerevisiae deletion strains, locus YDR318W, strain mcm21, hits give low values
[13] = S. cerevisiae deletion strains, locus YDR388W, hits give low values
[14] = S. cerevisiae deletion strains, locus YDR502C, strain sam2, hits give low values
[15] = S. cerevisiae deletion strains, locus YEL061C, strain CIN8, hits give low values
[16] = S. cerevisiae deletion strains, locus YER110C, hits give low values
[17] = S. cerevisiae deletion strains, locus YER155C, strain BEM2, hits give low values
[18] = S. cerevisiae deletion strains, locus YER167W, strain BCK2, hits give low values
[19] = S. cerevisiae deletion strains, locus YGL078C, strain dbp3, hits give low values
[20] = S. cerevisiae deletion strains, locus YGL086W, strain mad1, hits give low values
[21] = S. cerevisiae deletion strains, locus YGL248W, strain PDE1, hits give low values
[22] = S. cerevisiae deletion strains, locus YGR078C, strain PAC10, hits give low values
[23] = S. cerevisiae deletion strains, locus YGR135W, strain pre9, hits give low values
[24] = S. cerevisiae deletion strains, locus YGR252W, strain gcn5, hits give low values
[25] = S. cerevisiae deletion strains, locus YHR030C, strain SLT2, hits give low values
[26] = S. cerevisiae deletion strains, locus YHR079C, strain IRE1 (second series), hits give low values
[27] = S. cerevisiae deletion strains, locus YHR094C, strain hxt1, hits give low values
[28] = S. cerevisiae deletion strains, locus YHR129C, strain ARP1, hits give low values
[29] = S. cerevisiae deletion strains, locus YHR200W, strain rpn10, hits give low values
[30] = S. cerevisiae deletion strains, locus YIL066C, strain RNR3, hits give low values
[31] = S. cerevisiae deletion strains, locus YIL073C, strain SPO22, hits give low values
[32] = S. cerevisiae deletion strains, locus YIL125W, strain kgd1, hits give low values
[33] = S. cerevisiae deletion strains, locus YIR030C, strain dcg1, hits give low values
[34] = S. cerevisiae deletion strains, locus YJL095W, strain BCK1, hits give low values
[35] = S. cerevisiae deletion strains, locus YJL134W, strain LCB3, hits give low values
[36] = S. cerevisiae deletion strains, locus YJL168C, strain set2, hits give low values
[37] = S. cerevisiae deletion strains, locus YJL187C, strain SWE1 (second series), hits give low values
[38] = S. cerevisiae deletion strains, locus YJR043C, strain POL32, hits give low values
[39] = S. cerevisiae deletion strains, locus YJR075W, strain HOC1, hits give low values
[40] = S. cerevisiae deletion strains, locus YKL009W, strain mrt4, hits give low values
[41] = S. cerevisiae deletion strains, locus YKL068W, hits give low values
[42] = S. cerevisiae deletion strains, locus YKL085W, strain MDH1 (second series), hits give low values
[43] = S. cerevisiae deletion strains, locus YKL085W, strain MDH1, hits give low values
[44] = S. cerevisiae deletion strains, locus YKL190W, strain CNB1, hits give low values
[45] = S. cerevisiae deletion strains, locus YKR001C, strain vps1, hits give low values
[46] = S. cerevisiae deletion strains, locus YLR039C, strain RIC1, hits give low values
[47] = S. cerevisiae deletion strains, locus YLR058C, strain SHM2, hits give low values
[48] = S. cerevisiae deletion strains, locus YLR102C, strain apc9, hits give low values
[49] = S. cerevisiae deletion strains, locus YLR262C, strain YPT6, hits give low values
[50] = S. cerevisiae deletion strains, locus YLR268W, strain sec22, hits give low values
[51] = S. cerevisiae deletion strains, locus YLR330W, strain CHS5, hits give low values
[52] = S. cerevisiae deletion strains, locus YLR342W, strain FKS1 (second series), hits give low values
[53] = S. cerevisiae deletion strains, locus YLR371W, strain rom2, hits give low values
[54] = S. cerevisiae deletion strains, locus YLR418C, strain cdc73, hits give low values
[55] = S. cerevisiae deletion strains, locus YML016C, strain PPZ1, hits give low values
[56] = S. cerevisiae deletion strains, locus YML032C, strain rad52, hits give low values
[57] = S. cerevisiae deletion strains, locus YML124C, strain tub3, hits give low values
[58] = S. cerevisiae deletion strains, locus YMR078C, strain ctf18, hits give low values
[59] = S. cerevisiae deletion strains, locus YMR223W, strain ubp8, hits give low values
[60] = S. cerevisiae deletion strains, locus YMR307W, strain GAS1, hits give low values
[61] = S. cerevisiae deletion strains, locus YNL067W, strain RPL9B, hits give low values
[62] = S. cerevisiae deletion strains, locus YNL128W, strain TEP1, hits give low values
[63] = S. cerevisiae deletion strains, locus YNL153C, strain GIM3, hits give low values
[64] = S. cerevisiae deletion strains, locus YNL233W, strain BNI4, hits give low values
[65] = S. cerevisiae deletion strains, locus YNL250W, strain rad50, hits give low values
[66] = S. cerevisiae deletion strains, locus YNL271C, strain bni1, hits give low values
[67] = S. cerevisiae deletion strains, locus YNL298W, strain CLA4, hits give low values
[68] = S. cerevisiae deletion strains, locus YNL307C, strain MCK1, hits give low values
[69] = S. cerevisiae deletion strains, locus YNR052C, strain pop2, hits give low values
[70] = S. cerevisiae deletion strains, locus YOL012C, strain htz1
[71] = S. cerevisiae deletion strains, locus YOL147C, strain pex11, hits give low values
[72] = S. cerevisiae deletion strains, locus YOR061W, strain CKA2, hits give low values
[73] = S. cerevisiae deletion strains, locus YOR069W, strain VPS5, hits give low values
[74] = S. cerevisiae deletion strains, locus YOR136W, strain idh2, hits give low values
[75] = S. cerevisiae deletion strains, locus YOR144C, strain elg1, hits give low values
[76] = S. cerevisiae deletion strains, locus YOR184W, strain ser1, hits give low values
[77] = S. cerevisiae deletion strains, locus YOR316C, strain cot1, hits give low values
[78] = S. cerevisiae deletion strains, locus YPL055C, strain LGE1, hits give low values
[79] = S. cerevisiae deletion strains, locus YPL241C, strain CIN2, hits give low values
[80] = S. cerevisiae deletion strains, locus YPR119W, strain clb2, hits give low values
[81] = S. cerevisiae deletion strains, locus YPR141C, strain kar3, hits give low values
[82] = S. cerevisiae deletion strains, locus YPR163C, strain tif3, hits give low values
[83] = S. cerevisiae deletion strains, locus YPR167C, strain met16, hits give low values
[84] = S. cerevisiae deletion strains, strain wtn01, hits give low values
[85] = S. cerevisiae strains, strain wild type, hits give low values

Measured: normalized growth

C=C(C)C1CCC(C)(O)C2CC3OC3(C)C2C1 (stereo unspecified)
inactive: S. cerevisiae deletion strains, locus YAL013W, strain DEP1, hits give low values 1.01 | [1] 1.02 | [2] 1.01 | [3] 1.02 | [4] 1.01 | [5] 0.99 | [6] 0.999 | S. cerevisiae deletion strains, locus YDL134C, strain PPH21, hits give low values 1 | [7] 1.01 | [8] 1.02 | [9] 1 | [10] 1.02 | [11] 0.995 | [12] 1.02 | [13] 1.01 | [14] 1.01 | [15] 1 | [16] 1.01 | [17] 0.999 | [18] 1.01 | [19] 1.01 | [20] 1.02 | [21] 1 | [22] 0.995 | [23] 1 | S. cerevisiae deletion strains, locus YGR229C, strain SMI1, hits give low values 1.03 | [24] 1.01 | [25] 1 | [26] 1.01 | [27] 1.01 | [28] 1 | [29] 1.01 | [30] 1.01 | [31] 1.07 | [32] 1.01 | [33] 1 | [34] 0.978 | [35] 1.01 | [36] 1 | [37] 1.01 | [38] 1.03 | [39] 1.06 | [40] 1.02 | [41] 1.01 | [42] 1 | [43] 1 | [44] 1 | [45] 1.02 | [46] 0.992 | [47] 1.01 | [48] 1.01 | [49] 0.999 | [50] 1.01 | [51] 1 | [52] 1.04 | [53] 1.01 | [54] 0.992 | [55] 0.995 | [56] 1.02 | [57] 1.01 | [58] 1.01 | [59] 1.01 | S. cerevisiae deletion strains, locus YMR263W, strain SAP30, hits give low values 1 | [60] 1.03 | [61] 1.02 | [62] 0.99 | [63] 1 | [64] 0.998 | [65] 1.02 | [66] 1.01 | [67] 1.01 | [68] 1.02 | S. cerevisiae deletion strains, locus YNL322C, strain KRE1, hits give low values 1.01 | [69] 1.02 | S. cerevisiae deletion strains, locus YOL006C, strain TOP1, hits give low values 0.996 | [70] 0.919 | [71] 1.01 | [72] 1 | [73] 1.01 | [74] 1.03 | [75] 1.01 | [76] 1.03 | [77] 1.01 | [78] 1 | [79] 1 | [80] 1.01 | [81] 1.01 | [82] 1.02 | [83] 1.01 | [84] 1 | [85] 1.04

CC(C)CC1NC(=O)CNC1=O (stereo unspecified)
inactive: [1] 1.03 | [2] 0.953 | [3] 0.965 | [4] 0.992 | [5] 1.04 | [6] 0.974 | [7] 0.963 | [8] 0.992 | [9] 1.01 | [10] 0.984 | [11] 0.937 | [12] 0.98 | [13] 0.989 | [14] 0.987 | [15] 0.989 | [16] 0.976 | [17] 1.01 | [18] 1 | [19] 0.978 | [20] 1.03 | [21] 0.981 | [22] 0.969 | [23] 0.966 | [24] 0.958 | [25] 1 | [26] 1.01 | [27] 0.972 | [28] 0.997 | [29] 0.971 | [30] 0.981 | [31] 0.986 | [32] 0.987 | [33] 0.995 | [34] 0.964 | [35] 0.992 | [36] 0.991 | [37] 0.969 | [38] 0.977 | [39] 0.993 | [40] 1.02 | [41] 0.985 | [42] 1.02 | [43] 1.02 | [44] 0.981 | [45] 1.01 | [46] 0.964 | [47] 0.979 | [48] 0.993 | [49] 0.938 | [50] 1.01 | [51] 1 | [52] 1.05 | [53] 0.98 | [54] 0.974 | [55] 0.99 | [56] 0.959 | [57] 0.982 | [58] 0.964 | [59] 0.988 | [60] 1.02 | [61] 0.971 | [62] 0.969 | [63] 0.951 | [64] 0.997 | [65] 0.988 | [66] 0.983 | [67] 0.973 | [68] 0.984 | [69] 0.981 | [70] 0.849 | [71] 0.99 | [72] 0.968 | [73] 0.996 | [74] 1.01 | [75] 0.978 | [76] 0.974 | [77] 0.976 | [78] 1.01 | [79] 0.992 | [80] 0.985 | [81] 0.984 | [82] 0.974 | [83] 1 | [84] 1.02 | [85] 0.985
